# Measured values reported in PubChem BioAssay (NCI).
# Compounds without any hit were thinned out: in the full panel of roughly 83,000, 20% have a hit.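 A percent growth of 40 corresponds to 60% growth inhibition; 0 means no net growth; -100 means all cells died. Active threshold: below 10.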 A number with no mark means an inactive call. The source made the active and inactive calls.
# Columns and labels:
# Assay in all cases: NCI-60 one-dose screen, 48 h (100 = growth as untreated, 0 = no growth, -100 = all killed)
# Conditions in all cases: 10 µM unless noted
# SR leukemia = system: SR leukemia
# OVCAR-8 ovarian = system: OVCAR-8 ovarian
# OVCAR-5 ovarian = system: OVCAR-5 ovarian
# OVCAR-4 ovarian = system: OVCAR-4 ovarian
# IGROV1 ovarian = system: IGROV1 ovarian
# OVCAR-3 ovarian = system: OVCAR-3 ovarian
# HS 578T breast = system: HS 578T breast
# NCI/ADR-RES ovarian = system: NCI/ADR-RES ovarian
# RPMI-8226 leukemia = system: RPMI-8226 leukemia
# SK-OV-3 ovarian = system: SK-OV-3 ovarian
SMILES,growth (SR leukemia),growth (OVCAR-8 ovarian),growth (OVCAR-5 ovarian) [%],growth (OVCAR-4 ovarian),growth (IGROV1 ovarian) [%],growth (OVCAR-3 ovarian),growth (HS 578T breast) [%],growth (NCI/ADR-RES ovarian),growth (RPMI-8226 leukemia) [%],growth (SK-OV-3 ovarian) [%]
NCCNc1nc(-c2ccccc2)nc2nc(-c3ccccc3)oc12,7.63% (active),97.7%,105,96.5%,81.8,88.2%,91.3,91.8%,–,–
Cc1ccc2c(c1)c(-c1nc(-c3c[nH]c4ncccc34)cs1)cn2C,–,104%,68.6,–,99.2,139%,109,89.4%,72.7,102
Fc1ccc2[nH]cc(-c3nc(-c4c[nH]c5ncccc45)cs3)c2c1,–,36.6%,86.1,–,32.5,44.5%,31.4,27.1%,31.5,58.9
S=c1[nH]nc2ccccn12,95.7%,125%,108,–,115,124%,–,100%,–,114
Clc1ccc2[nH]cc(-c3nc(-c4c[nH]c5ncccc45)cs3)c2c1,9.06% (active),46.2%,80.6,–,32.8,55.9%,75.7,38.7%,–,59.6
O=c1[nH]ncc(Br)c1Br,–,7.24% (active),115,-100% (active),51.2,-100% (active),–,38.1%,23.9,122
CCCC1CCCCN1C(=O)OCC(C)C (stereo unspecified),–,105%,102,–,101,112%,102,137%,108,110
Cn1cc(-c2nc(-c3c[nH]c4ncccc34)cs2)c2cc(Cl)ccc21,–,63.2%,60.3,–,46.3,69.9%,61.6,44.7%,34.2,71.7
CC1=CC(=O)N(c2cccc3c(N4C(=O)C=C(C)C4=O)cccc23)C1=O,-21.1% (active),80.3%,–,–,76.3,-16.2% (active),110,78.3%,–,108
O=C1C=C(C(O)c2ccc(O)cc2)C(=O)c2ccccc21 (stereo unspecified),87.7%,104%,99.7,–,86.3,96.2%,120,105%,–,85.8
C(=C\c1c[nH]c2ccccc12)/c1ccc2ccccc2n1,67.5%,78.7%,121,–,47.8,69.3%,107,72.1%,–,89.5
COc1cc2c(cc1OC)C(=O)/C(=C/c1cc(-c3ccc4c(c3)OCO4)n[nH]1)C2,-43.8% (active),–,–,14.4%,52.7,-50.4% (active),–,-15% (active),–,33.6
COc1ccc2c(c1)c(-c1nc(-c3c[nH]c4ncccc34)cs1)cn2C,–,80.8%,55,–,59.8,103%,77.2,–,44.3,63.9
Brc1ccc2[nH]cc(-c3nc(-c4c[nH]c5ncccc45)cs3)c2c1,9.23% (active),46.3%,63.7,–,23.1,52.4%,71.8,32.7%,–,55
Cn1cc(-c2csc(-c3cn(C(=O)OC(C)(C)C)c4ccccc34)n2)c2cccnc21,–,76.3%,104,–,59.8,14.6%,73.1,29.3%,75.3,74.9
Cc1cc(N(CCCNc2ccnc3cc(Cl)ccc23)Cc2ccco2)nc(Cl)n1,21.7%,–,69.3,54.1%,51.8,66.1%,75.4,45.7%,–,58.7
Cc1ccc2[nH]cc(-c3nc(-c4cn(C)c5ncccc45)cs3)c2c1,–,85.8%,108,–,108,106%,99,66.7%,62.7,102
CCCCCC1CCCCN1C(=O)OCC (stereo unspecified),–,107%,94.7,105%,104,–,110,111%,103,98.5
N#C/C(=C\c1ccc(-c2ccc(F)cc2)o1)c1nc(-c2ccco2)cs1,86.3%,102%,65.1,19.2%,60,–,109,107%,–,103
N=C(N)c1ccc(S(N)(=O)=O)cc1,–,100%,88.2,–,110,113%,–,97.5%,–,115
c1ccc2c(-c3nc(-c4c[nH]c5ncccc45)cs3)c[nH]c2c1,–,98.4%,119,–,59.3,102%,110,107%,76.7,88.6
